Assay results: PubChem BioAssay (NCI)
This is part of a sample that, as a whole, favours compounds with a hit. Of some 83,000 tested, about 20% had one in any assay.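 48-hour exposure, single concentration, 96-well plates; percent growth endpoint where 0 means no net growth. Active: below 10.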 The source made the active and inactive calls.

What was measured:
Test in all cases: NCI-60 one-dose screen, 48 h (100 = growth as untreated, 0 = no growth, -100 = all killed)
Details in all cases: 10 µM unless noted
[1] = tested on: SK-MEL-2 melanoma
[2] = tested on: EKVX NSCLC
[3] = tested on: SN12C renal
[4] = tested on: UO-31 renal
[5] = tested on: TK-10 renal
[6] = tested on: ACHN renal
[7] = tested on: CAKI-1 renal
[8] = tested on: A498 renal
[9] = tested on: CCRF-CEM leukemia
[10] = tested on: MOLT-4 leukemia

Measured: growth

O=c1[nH][n+](-c2ccc(Cl)cc2)no1
inactive: [1] 75.4% | [2] 60.6% | [3] 73.5% | [4] 27% | [5] 70.8% | [6] 40.7% | [7] 18.5% | [8] 82.6% | [9] 55.3% | [10] 44.4%

Cc1nc2ccccc2n1CC1NC(=O)NC1=O (stereo not given)
inactive: [1] 104% | [2] 97.9% | [3] 97.7% | [4] 94.7% | [5] 102% | [6] 102% | [7] 96% | [8] 88.8% | [9] 107% | [10] 96%

COc1ccc(N=C(c2ccccc2)C2C(=O)c3ccccc3C2=O)cc1
inactive: [1] 40.8% | [2] 104% | [3] 104% | [4] 40.5% | [5] 103% | [6] 72.1% | [7] 88.1% | [8] 61.2% | [9] 46.1% | [10] 49.2%

O=c1oc2ccccc2c(Cl)c1Cl
inactive: [1] 54.7% | [2] 106% | [3] 17.9% | [4] 62.3% | [5] 94.3% | [6] 80.7% | [7] 83.4% | [8] 112% | [9] 18.9% | [10] 37.5%

COc1ccc(C2=NN(C(=O)c3cc(OC)c(OC)c(OC)c3)C(c3ccc(Cl)cc3)C2)cc1OC (stereo not given)
inactive: [1] 39.5% | [2] 53.4% | [3] 39.5% | [4] 34.4% | [5] 25.4% | [6] 43.3% | [7] 26.6%
active: [8] -1.72% | [9] -2.55% | [10] 9.1%

NCCCNc1nc2ccccc2c2c(=O)c3cccc(Cl)c3sc12
active: [4] 3.93% | [6] 7.6% | [9] 2.48% | [10] -23.4%
inactive: [1] 99.4% | [2] 31.2% | [3] 21.1% | [5] 58% | [7] 17.1% | [8] 65.2%

O=C(CCc1nnc(CN(c2ccccc2)c2ccccc2)o1)c1nc2ccccc2[nH]1
inactive: [1] 88.7% | [2] 63.4% | [3] 86.9% | [4] 61.3% | [5] 117% | [6] 108% | [7] 84.1% | [8] 80.5% | [9] 77.6% | [10] 55.7%

C[C@]12CC[C@@H]3c4cc(OC(F)F)c(O)cc4CC[C@H]3[C@@H]1CC[C@@H]2OS(N)(=O)=O
inactive: [1] 42.1% | [2] 24.6% | [3] 44.2% | [4] 38.2% | [5] 93.2% | [6] 50.7% | [7] 34.5% | [9] 16.6% | [10] 25.3%
active: [8] -7.08%

Cc1ccc(/C=C/c2c(C(=O)/C=C/c3ccc(C(F)(F)F)cc3)c(C)nc3ccccc23)cc1
active: [1] -20% | [2] -31.6% | [3] -61.7% | [4] -98% | [5] -71.1% | [6] -100% | [7] -91.1% | [8] -80.8% | [9] 9.01% | [10] -4.49%

Cc1c(C(=O)OC(=NC2CCCCC2)NC2CCCCC2)sc2c1c(=O)nc1c(C#N)n[nH]n12
inactive: [1] 93.6% | [2] 109% | [3] 117% | [4] 79.6% | [5] 117% | [6] 106% | [7] 101% | [8] 119% | [9] 300% | [10] 99.7%

COc1ccc(/C=C/c2c(C(=O)/C=C/c3cccs3)c(C)nc3ccccc23)cc1
inactive: [1] 89.6% | [2] 84.8% | [3] 79.1% | [4] 56.4% | [5] 116% | [6] 82.2% | [7] 57.2% | [8] 53.3% | [9] 64.5% | [10] 60.1%

CCCCCCN(CCCCCC)c1ccc(/C=C2/SC(=O)N(c3nc(N4CCCC4)nc(N4CCCC4)n3)C2=O)c(C)c1
inactive: [1] 53.9% | [2] 87.2% | [3] 59.9% | [4] 52.9% | [5] 85.8% | [6] 68.5% | [7] 82.5% | [8] 60.9% | [9] 54.1% | [10] 38.1%

CN(C)CCCn1c(=O)c2ccccc2c2ccccc21
inactive: [1] 83.7% | [2] 107% | [3] 50.6% | [4] 53.6% | [5] 79.3% | [6] 42.2% | [7] 79.8% | [8] 104% | [9] 49.9% | [10] 51.6%
